# Values without a mark were called inactive.
# Assays:
# Experiment in all cases: log2 ratio of Biotin-Ahx-Ub-VS probe labelling (fragment/DMSO); higher = less target engagement (more negative = stronger competition), active = hit call of the paper (q ≤ 0.05, log2 ratio ≤ -1)
# Settings in all cases: compound concentration: 200 uM; treatment time: 3 h
# USP9X = USP9X (UniProt Q93008)
# Outline: (§1)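 HEK293T lysate (495 µg per sample, in Tris/CHAPS/IGEPAL buffer with protease inhibitors) was exposed in triplicate for 3 h to fragment at 200 µM or to vehicle, then to Biotin-Ahx-Ub-VS at 0.5 µM final for 1 h. Labelled DUBs were enriched on NeutrAvidin, digested with LysC and trypsin, and analysed by diaPASEF LC-MS/MS. Spectronaut label-free quantities were normalised to the global median, and values are average log2 ratios of fragment over vehicle from an unpaired t-test. Only proteins with ≥2 unique peptides were used.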
# UniProt O00487 = target: UniProt O00487
# Outline: as §1
# UniProt O00507 = target: UniProt O00507
# Outline: as §1
# UniProt P51784 = target: UniProt P51784
# Outline: as §1
# UniProt Q5T2D3 = target: T1, UniProt Q5T2D3
# T1 sequence (whole entry): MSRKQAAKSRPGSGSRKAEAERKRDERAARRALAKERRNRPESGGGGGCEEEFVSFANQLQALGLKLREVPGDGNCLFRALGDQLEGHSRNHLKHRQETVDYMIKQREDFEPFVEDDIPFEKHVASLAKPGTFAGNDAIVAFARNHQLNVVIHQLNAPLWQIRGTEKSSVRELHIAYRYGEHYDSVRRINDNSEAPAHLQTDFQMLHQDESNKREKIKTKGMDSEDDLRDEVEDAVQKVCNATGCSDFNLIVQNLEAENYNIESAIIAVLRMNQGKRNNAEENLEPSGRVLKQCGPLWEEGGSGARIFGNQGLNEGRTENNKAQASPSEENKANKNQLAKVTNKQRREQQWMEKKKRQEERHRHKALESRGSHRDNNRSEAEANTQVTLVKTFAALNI
# Outline: as §1
# UniProt Q8TE49 = target: T2, UniProt Q8TE49
# T2 sequence (whole entry): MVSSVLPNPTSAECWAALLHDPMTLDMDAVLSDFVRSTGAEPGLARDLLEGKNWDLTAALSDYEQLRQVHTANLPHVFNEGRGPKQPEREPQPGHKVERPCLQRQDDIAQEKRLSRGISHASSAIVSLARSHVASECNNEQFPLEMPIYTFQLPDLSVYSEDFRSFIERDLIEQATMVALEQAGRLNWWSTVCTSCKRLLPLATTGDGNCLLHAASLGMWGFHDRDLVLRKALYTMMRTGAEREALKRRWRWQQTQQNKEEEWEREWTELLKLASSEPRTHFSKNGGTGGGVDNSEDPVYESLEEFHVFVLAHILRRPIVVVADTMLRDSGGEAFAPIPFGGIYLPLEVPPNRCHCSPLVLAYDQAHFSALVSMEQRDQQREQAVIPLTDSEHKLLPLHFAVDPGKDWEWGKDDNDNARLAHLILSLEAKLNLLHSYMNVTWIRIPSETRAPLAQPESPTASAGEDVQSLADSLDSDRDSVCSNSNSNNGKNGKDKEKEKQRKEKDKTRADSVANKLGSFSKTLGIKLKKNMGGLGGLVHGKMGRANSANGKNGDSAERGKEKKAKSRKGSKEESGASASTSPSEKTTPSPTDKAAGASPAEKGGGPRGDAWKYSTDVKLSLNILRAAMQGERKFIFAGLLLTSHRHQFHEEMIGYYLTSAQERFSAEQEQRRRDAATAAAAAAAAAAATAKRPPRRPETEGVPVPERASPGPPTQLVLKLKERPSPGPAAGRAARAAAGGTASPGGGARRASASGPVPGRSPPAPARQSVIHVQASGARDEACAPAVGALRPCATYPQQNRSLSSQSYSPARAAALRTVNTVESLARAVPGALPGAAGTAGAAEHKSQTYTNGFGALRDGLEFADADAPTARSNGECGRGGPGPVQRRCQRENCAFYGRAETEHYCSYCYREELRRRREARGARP
# Outline: as §1
# UniProt Q9P2H5 = target: T3, UniProt Q9P2H5
# T3 sequence (whole entry): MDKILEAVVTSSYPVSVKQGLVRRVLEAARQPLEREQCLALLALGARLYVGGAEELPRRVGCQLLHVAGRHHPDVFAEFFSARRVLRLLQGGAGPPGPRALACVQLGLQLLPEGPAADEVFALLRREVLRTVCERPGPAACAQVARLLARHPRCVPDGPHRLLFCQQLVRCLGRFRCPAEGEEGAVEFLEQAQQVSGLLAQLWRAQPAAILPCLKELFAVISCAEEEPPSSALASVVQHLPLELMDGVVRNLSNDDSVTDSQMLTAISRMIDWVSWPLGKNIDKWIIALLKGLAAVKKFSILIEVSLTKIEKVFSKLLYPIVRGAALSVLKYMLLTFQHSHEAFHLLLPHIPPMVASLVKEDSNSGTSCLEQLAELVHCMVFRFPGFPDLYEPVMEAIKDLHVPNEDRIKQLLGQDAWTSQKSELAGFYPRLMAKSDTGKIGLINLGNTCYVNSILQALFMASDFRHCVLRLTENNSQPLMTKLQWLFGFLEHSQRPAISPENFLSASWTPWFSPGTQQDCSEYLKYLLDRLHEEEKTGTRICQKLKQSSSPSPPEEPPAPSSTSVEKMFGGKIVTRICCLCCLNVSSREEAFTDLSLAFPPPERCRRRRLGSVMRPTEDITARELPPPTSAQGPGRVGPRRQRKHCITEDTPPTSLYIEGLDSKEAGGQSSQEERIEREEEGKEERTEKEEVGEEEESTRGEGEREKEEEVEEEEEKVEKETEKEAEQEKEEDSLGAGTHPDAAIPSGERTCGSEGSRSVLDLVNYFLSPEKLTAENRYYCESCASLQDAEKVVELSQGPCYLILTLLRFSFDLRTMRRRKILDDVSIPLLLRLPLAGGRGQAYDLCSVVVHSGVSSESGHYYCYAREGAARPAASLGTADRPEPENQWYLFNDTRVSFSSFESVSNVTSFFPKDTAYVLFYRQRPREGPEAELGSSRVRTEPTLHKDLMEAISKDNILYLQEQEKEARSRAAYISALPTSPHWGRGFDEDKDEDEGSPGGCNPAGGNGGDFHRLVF
# Outline: as §1
# UniProt Q9UGI0 = target: T4, UniProt Q9UGI0
# T4 sequence (whole entry): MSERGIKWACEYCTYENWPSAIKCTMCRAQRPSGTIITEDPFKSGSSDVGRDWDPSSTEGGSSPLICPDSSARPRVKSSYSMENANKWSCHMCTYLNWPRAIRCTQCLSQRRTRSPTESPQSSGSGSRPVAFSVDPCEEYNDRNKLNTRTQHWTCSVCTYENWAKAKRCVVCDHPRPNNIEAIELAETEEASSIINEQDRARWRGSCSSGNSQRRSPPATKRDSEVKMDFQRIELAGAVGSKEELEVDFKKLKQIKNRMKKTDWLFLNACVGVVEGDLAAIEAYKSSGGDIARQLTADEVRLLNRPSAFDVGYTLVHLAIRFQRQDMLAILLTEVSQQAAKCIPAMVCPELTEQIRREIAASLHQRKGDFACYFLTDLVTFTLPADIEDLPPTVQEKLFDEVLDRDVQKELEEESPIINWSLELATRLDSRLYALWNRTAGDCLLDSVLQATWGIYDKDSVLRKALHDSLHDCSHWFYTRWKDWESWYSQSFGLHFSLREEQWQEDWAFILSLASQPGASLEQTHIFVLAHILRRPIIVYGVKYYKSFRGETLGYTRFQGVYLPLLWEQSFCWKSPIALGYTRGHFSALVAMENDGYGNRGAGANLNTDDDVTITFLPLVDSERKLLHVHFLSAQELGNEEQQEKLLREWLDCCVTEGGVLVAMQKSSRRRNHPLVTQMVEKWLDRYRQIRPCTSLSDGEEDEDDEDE
# Outline: as §1
# YOD1 = target: T5, YOD1 (UniProt Q5VVQ6)
# T5 sequence (whole entry): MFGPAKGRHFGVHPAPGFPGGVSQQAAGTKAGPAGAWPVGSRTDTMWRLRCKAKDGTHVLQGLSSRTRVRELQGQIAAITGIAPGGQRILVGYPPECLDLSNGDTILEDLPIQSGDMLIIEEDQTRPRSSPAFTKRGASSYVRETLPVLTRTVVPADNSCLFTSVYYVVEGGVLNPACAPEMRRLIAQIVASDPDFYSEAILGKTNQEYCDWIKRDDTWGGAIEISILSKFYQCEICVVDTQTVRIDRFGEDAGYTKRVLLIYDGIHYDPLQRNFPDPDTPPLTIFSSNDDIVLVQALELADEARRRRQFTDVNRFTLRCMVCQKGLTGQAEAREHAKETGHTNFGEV
# Outline: as §1
# Chain of USP9X (Q93008 whole entry, the tested form may be a part): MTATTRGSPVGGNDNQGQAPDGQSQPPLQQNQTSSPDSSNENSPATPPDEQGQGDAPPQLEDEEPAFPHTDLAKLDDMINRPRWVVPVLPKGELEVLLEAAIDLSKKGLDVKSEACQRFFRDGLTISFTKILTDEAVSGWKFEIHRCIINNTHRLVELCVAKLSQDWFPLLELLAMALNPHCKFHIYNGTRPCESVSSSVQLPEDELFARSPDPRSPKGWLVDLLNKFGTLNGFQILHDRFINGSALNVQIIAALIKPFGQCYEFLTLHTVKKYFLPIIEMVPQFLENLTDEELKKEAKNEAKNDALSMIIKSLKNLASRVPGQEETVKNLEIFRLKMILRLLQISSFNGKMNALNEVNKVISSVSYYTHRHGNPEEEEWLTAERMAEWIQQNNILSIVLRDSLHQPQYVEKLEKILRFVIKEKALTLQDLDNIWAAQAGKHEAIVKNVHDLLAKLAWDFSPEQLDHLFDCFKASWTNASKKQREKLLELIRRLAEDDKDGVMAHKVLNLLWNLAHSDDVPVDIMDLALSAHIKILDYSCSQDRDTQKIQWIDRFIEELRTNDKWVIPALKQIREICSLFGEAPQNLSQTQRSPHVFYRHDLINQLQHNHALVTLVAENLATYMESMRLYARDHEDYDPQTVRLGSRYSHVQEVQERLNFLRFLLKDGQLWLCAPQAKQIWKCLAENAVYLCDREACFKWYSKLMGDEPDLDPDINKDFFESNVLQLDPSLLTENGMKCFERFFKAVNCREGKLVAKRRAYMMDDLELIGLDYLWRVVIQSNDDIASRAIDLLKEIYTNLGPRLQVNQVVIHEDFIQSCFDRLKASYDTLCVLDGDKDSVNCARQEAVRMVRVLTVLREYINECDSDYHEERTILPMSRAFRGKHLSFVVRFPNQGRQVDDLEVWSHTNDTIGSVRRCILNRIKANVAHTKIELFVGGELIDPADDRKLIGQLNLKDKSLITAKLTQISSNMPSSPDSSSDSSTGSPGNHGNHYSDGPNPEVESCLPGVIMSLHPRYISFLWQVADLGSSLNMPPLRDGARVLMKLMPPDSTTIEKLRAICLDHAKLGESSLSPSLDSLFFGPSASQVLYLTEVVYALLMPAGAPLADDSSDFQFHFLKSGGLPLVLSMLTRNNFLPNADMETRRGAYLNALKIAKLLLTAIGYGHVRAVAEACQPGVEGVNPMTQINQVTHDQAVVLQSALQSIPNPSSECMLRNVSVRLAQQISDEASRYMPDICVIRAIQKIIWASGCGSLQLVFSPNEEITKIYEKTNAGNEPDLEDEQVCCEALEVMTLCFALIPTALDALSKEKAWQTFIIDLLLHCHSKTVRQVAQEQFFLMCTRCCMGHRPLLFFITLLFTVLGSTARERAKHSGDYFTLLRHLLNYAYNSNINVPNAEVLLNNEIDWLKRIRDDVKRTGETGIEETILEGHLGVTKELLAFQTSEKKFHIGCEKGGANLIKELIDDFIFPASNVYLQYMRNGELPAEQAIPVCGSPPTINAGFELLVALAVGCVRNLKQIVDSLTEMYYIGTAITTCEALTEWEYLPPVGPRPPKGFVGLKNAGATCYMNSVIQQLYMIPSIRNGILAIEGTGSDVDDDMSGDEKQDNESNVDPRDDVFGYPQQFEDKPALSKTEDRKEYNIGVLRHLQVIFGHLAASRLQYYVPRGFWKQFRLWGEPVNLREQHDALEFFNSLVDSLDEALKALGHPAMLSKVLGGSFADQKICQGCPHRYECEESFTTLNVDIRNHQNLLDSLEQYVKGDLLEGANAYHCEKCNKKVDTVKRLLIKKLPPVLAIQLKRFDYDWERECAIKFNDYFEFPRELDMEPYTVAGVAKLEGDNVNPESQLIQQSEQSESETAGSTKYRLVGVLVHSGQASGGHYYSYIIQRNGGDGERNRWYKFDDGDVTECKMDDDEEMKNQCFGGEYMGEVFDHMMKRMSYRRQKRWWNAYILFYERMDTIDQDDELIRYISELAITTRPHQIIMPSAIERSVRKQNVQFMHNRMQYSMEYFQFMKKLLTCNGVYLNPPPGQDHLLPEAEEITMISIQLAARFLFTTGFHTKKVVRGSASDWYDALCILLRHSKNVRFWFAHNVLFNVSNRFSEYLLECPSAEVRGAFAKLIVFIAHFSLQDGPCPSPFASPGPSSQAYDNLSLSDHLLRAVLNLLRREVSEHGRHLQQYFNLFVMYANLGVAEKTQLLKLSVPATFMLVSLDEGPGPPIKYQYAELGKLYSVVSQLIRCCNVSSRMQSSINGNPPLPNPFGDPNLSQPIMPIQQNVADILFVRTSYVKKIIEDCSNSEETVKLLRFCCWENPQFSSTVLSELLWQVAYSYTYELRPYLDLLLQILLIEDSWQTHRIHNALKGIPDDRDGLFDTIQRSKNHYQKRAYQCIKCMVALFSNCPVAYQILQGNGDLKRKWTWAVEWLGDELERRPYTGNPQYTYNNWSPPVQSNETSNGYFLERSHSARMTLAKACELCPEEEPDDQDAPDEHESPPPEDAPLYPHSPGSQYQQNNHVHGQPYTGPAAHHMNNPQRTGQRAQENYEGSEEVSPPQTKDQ
# Chain of UniProt O00487 (O00487 whole entry): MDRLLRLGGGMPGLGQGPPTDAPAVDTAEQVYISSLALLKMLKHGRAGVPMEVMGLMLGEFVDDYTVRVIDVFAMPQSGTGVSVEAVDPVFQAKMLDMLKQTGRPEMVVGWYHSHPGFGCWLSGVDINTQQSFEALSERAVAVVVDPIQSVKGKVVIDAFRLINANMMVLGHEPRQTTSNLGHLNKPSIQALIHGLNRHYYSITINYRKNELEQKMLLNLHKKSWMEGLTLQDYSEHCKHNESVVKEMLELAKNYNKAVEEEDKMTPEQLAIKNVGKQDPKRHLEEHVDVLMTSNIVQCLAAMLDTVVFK
# Chain of UniProt P51784 (P51784 whole entry): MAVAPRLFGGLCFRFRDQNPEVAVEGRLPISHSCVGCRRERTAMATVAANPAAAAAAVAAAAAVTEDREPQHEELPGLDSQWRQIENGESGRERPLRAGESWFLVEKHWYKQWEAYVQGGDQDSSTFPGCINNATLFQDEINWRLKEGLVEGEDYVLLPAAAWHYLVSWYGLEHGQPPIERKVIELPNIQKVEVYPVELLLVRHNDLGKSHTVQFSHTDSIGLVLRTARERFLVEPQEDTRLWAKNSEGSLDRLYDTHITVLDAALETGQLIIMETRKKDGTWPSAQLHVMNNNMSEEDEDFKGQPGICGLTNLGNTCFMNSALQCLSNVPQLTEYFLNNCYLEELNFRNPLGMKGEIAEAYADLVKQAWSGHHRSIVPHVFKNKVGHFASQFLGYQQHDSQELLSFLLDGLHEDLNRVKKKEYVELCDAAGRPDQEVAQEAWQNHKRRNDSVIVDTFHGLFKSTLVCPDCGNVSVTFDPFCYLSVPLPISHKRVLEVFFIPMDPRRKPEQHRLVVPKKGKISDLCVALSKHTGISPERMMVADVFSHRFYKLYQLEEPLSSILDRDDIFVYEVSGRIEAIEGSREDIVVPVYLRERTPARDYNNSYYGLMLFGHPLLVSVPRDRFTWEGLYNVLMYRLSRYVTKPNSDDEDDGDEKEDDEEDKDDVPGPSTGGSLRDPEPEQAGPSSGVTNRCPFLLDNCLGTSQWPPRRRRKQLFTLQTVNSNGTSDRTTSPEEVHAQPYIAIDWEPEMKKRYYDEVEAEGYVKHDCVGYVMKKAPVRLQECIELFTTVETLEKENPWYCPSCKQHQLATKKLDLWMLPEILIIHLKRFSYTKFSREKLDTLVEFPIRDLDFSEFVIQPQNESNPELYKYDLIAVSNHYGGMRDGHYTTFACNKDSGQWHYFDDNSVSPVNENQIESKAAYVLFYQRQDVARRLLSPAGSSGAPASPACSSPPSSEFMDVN
structure (smiles),measurement,setting,value
CC(NC(=O)CCl)c1cccc(Cl)c1 (centres undefined),log2 ratio of Biotin-Ahx-Ub-VS probe labelling,USP9X,-0.388
same,log2 ratio of Biotin-Ahx-Ub-VS probe labelling,UniProt O00487,-0.18
same,log2 ratio of Biotin-Ahx-Ub-VS probe labelling,UniProt O00507,-0.176
same,log2 ratio of Biotin-Ahx-Ub-VS probe labelling,UniProt P51784,-0.0638
same,log2 ratio of Biotin-Ahx-Ub-VS probe labelling,UniProt Q5T2D3,-0.271
same,log2 ratio of Biotin-Ahx-Ub-VS probe labelling,UniProt Q8TE49,-0.632
same,log2 ratio of Biotin-Ahx-Ub-VS probe labelling,UniProt Q9P2H5,-0.25
same,log2 ratio of Biotin-Ahx-Ub-VS probe labelling,UniProt Q9UGI0,-1.18 (active)
same,log2 ratio of Biotin-Ahx-Ub-VS probe labelling,YOD1,-0.167
